Test results: PubChem BioAssay (Tox21)
Inconclusive results are not listed. Unmarked numbers belong to inactive results. The source made the active and inactive calls. Unless noted, calls follow the shape of the dose curve; as a rule, active = well fitted cell-killing curve with a large enough effect in the repeat runs; inconclusive = weak or mixed curves; inactive = no such curve, though single readings can be large or run the other way.

tested on: not listed separately; test: qHTS assay to identify small molecule antagonists of the androgen receptor (AR) signaling pathway - cell viability counter screen (AID 743033; also: nearly all actives have a fitted effect of over 45% in size); conditions: AR-bla HEK293 viability, CellTiter-Glo luminescence, 16 h; series mostly up to 58.5 µM; activity change, negative = cytotoxicity: at the top concentration
% is scaled to controls: 0 for no effect and ±100 for the full control effect; potency is read from the fitted curve at half-maximal effect.

Structure (SMILES) | Potency | activity change, negative = cytotoxicity
CN1CCC(=C2c3ccccc3Sc3ccccc32)CC1 | 23.9 µM (active) | 
CCC(C)c1cc(C(C)(C)C)c(O)c(C(C)(C)C)c1 (stereo unspecified) |  | 0.776%
C=C(C)C(=O)OCCOCC |  | 0.503% [at 78.9 µM]
Nc1cccc(S(=O)(=O)c2cccc(N)c2)c1 |  | -18.1%
CCCCC | inactive | 
CC(=O)[O][Al][O]C(C)=O | inactive | 
Cc1cc(C(=O)O)ccc1[N+](=O)[O-] |  | -1.34%
Nc1cccc([N+](=O)[O-])c1 |  | 0.426%
CCCCc1nc2cccnc2n1Cc1ccc(-c2ccccc2-c2nnn[nH]2)cc1 |  | -16%
C=C1C(=C/C=C2\CCC[C@]3(C)[C@@H]([C@H](C)/C=C/[C@@H](O)C4CC4)CC[C@@H]23)C[C@@H](O)C[C@@H]1O |  | -9.8%

biological target: Androgen receptor (Homo sapiens) (UniProt P10275); test: qHTS assay to identify small molecule antagonists of the androgen receptor (AR) signaling pathway (AID 743035; active = well fitted inhibition curve with a large enough effect in the signal ratio in the repeat runs, not every such curve was filed as active; the % refers to the signal ratio); conditions: HEK293 AR-UAS-bla, R1881-stimulated, beta-lactamase FRET, 16 h; series mostly up to 58.5 µM; activity change, negative = inhibition: at the top concentration
Sequence (P10275 whole entry, looked up): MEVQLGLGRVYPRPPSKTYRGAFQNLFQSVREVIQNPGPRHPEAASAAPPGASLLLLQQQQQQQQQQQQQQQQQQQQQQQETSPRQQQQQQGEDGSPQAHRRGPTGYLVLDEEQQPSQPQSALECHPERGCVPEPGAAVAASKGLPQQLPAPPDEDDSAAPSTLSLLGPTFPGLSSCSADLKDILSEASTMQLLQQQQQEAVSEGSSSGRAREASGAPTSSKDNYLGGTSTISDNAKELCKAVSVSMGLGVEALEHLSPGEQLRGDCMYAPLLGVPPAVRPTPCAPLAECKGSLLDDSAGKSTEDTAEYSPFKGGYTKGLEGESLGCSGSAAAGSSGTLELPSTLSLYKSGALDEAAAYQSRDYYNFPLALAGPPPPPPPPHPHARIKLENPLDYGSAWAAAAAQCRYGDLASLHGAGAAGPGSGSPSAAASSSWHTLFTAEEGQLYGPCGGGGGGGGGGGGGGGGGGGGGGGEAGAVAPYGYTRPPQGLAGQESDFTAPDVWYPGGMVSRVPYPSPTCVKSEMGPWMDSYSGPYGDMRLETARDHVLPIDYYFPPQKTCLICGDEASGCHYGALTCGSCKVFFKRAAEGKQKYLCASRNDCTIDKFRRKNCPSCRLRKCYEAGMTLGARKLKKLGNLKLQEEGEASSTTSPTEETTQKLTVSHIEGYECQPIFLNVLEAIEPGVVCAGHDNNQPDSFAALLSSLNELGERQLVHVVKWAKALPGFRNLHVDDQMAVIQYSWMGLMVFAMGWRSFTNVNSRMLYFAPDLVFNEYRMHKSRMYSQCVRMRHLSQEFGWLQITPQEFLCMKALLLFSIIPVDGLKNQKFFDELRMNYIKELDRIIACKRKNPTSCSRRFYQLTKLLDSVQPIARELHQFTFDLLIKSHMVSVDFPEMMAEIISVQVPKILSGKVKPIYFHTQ
Summary of the method: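 Antagonist mode: AR-bla HEK293 cells co-treated with test compounds and agonist R1881 for 16 h at 37C, 5% CO2. Beta-lactamase activity read as FRET fluorescence after 2 h room-temperature substrate loading.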

Structure (SMILES) | activity change, negative = inhibition [%] | Potency
OC(CN1CCC(Cc2ccc(F)cc2)CC1)c1ccc(Cl)cc1 (stereo unspecified) | 10.2 | 
O=[N+]([O-])c1ccc(NCCO)c(OCCO)c1 | -10.7 | 
CCC(=O)O[C@]1(C(=O)CCl)[C@@H](C)C[C@H]2[C@@H]3CCC4=CC(=O)C=C[C@]4(C)[C@@]3(F)[C@@H](O)C[C@@]21C |  | 7.56 µM (active)
CN1CCC(=C2c3ccccc3Sc3ccccc32)CC1 |  | 26.8 µM (active)
Nc1cccc([N+](=O)[O-])c1 | 1.09 | 
CC(=O)OC[C@H]1O[C@@H](n2ncc(=O)[nH]c2=O)[C@H](OC(C)=O)[C@@H]1OC(C)=O |  | 5.35 µM (active)
